Source: PubChem BioAssay (Tox21)
Records with an inconclusive call do not appear. Where a structure was tested more than once in an assay, its records may differ in their call. Calls of active or inactive are those of the source. Unless noted, calls follow the shape of the dose curve; as a rule, active = well fitted curve in the direction sought with a large enough effect in the repeat runs; inconclusive = weak or mixed curves; inactive = no such curve, though single readings can be large; an effect the other way counts as inactive or inconclusive.

What was measured:
[1] = qHTS assay to identify small molecule antagonists of the progesterone receptor (PR) signaling pathway - cell viability counter screen (AID 1346798); also: series mostly up to about 92 µM; nearly all actives have a fitted effect of over 50% in size
Outline: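 Same-well multiplex: after 16 hr at 37C with compound and R5020 stimulation, HEK293T cells carrying a UAS-bla reporter received LiveBLAzer substrate (2 hr RT), then CellTiter-Glo (30 min RT) for luminescent viability.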

[2] = qHTS assay to identify small molecule agonists of the progesterone receptor (PR) signaling pathway - cell viability counter screen (AID 1346799; calls by dose curve; also: nearly all actives have a fitted effect of over 45% in size)
Outline: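 Counter screen for cytotoxicity: compound-treated PR-UAS-bla HEK293T cells (16 hr, 37C, 5% CO2) were assayed with CellTiter-Glo, luminescence measured after 30 min at room temperature.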

[3] = qHTS assay to identify small molecule antagonists of the TGF-beta/Smad signaling pathway - cell viability counter screen (AID 1346824); also: nearly all actives have a fitted effect of over 50% in size
Outline: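 SBE-bla HEK 293T cells were plated overnight at 37 C, then given compounds in DMSO plus TGF-beta1 (added as 0.25 ng/mL solution) for 5 hr. After the bla read, CellTiter-Glo was added to the same wells and luminescence read after 30 min at room temperature.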

[4] = qHTS assay to identify small molecule agonists of the TGF-beta/Smad signaling pathway - cell viability counter screen (AID 1346829); also: top concentration of the series differs between compounds; nearly all actives have a fitted effect of over 45% in size
Outline: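 Luminescence from CellTiter-Glo, read after a 30 min room-temperature incubation, gives cell viability of SBE-bla HEK 293T cells treated 5 hr with compounds at 37 C.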

[5] = target: Thyrotropin-releasing hormone receptor (Homo sapiens) (UniProt P34981); assay: qHTS assay to identify small molecule antagonists of the thyrotropin-releasing hormone receptor (TRHR) signaling pathway (AID 1346877; active = well fitted inhibition curve with a large enough effect in the repeat runs, not every such curve was filed as active; also: series mostly up to about 51 µM)
Sequence of Thyrotropin-releasing hormone receptor (Homo sapiens) (P34981 whole entry, looked up): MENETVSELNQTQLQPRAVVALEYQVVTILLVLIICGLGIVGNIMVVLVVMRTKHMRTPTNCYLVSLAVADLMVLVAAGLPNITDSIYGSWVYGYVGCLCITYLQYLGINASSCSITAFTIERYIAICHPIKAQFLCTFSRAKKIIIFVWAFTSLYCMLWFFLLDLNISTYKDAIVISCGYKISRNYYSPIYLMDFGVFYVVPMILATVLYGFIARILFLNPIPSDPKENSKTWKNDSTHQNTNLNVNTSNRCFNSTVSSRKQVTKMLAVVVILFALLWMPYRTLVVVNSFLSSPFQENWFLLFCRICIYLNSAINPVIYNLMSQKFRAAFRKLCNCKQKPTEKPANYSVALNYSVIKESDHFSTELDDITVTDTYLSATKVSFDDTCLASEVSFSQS
Outline: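 Intracellular calcium fluorescence, read kinetically every second over 3 min, reports TRH-evoked signalling in HEK293 cells carrying TRHR. Test compounds were added 5 min ahead of a 1 nM TRH challenge.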

[6] = Human pregnane X receptor (PXR) small molecule agonists, qHTS cell viability counter screen (AID 1346977); also: nearly all actives have a fitted effect of over 50% in size; also: potency is read from the fitted curve at half-maximal effect
Outline: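 Measures live-cell protease fluorescence (CellTiter-Fluor) in PXR-Luc HepG2 cells treated 24hr with compounds at 37C. Cells had 5hr to attach before pin transfer of DMSO solutions.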

[7] = Caspase-3/7 induction in HepG2 cells by small molecules, qHTS assay (AID 1346978); also: nearly all actives have a fitted effect of over 15% in size
Outline: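 Wild-type HepG2 cells (2,000/well) were settled 5 h at 37 C, 5% CO2, then exposed to compounds in DMSO for 17 h. Caspase-3/7 activity was read by luminescence 30 min after adding Caspase-Glo 3/7 reagent at room temperature.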

[8] = Caspase-3/7 induction in CHO-K1 cells by small molecules, qHTS cell viability counter screen (AID 1346979); also: nearly all actives have a fitted effect of over 35% in size; also: potency is read from the fitted curve at half-maximal effect
Outline: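 In the same wells as the caspase read, viability of compound-treated wild-type CHO-K1 cells was assessed using CellTiter-Fluor, added after 16hr at 37C and measured by fluorescence following 1hr further incubation.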

[9] = Caspase-3/7 induction in CHO-K1 cells by small molecules, qHTS assay (AID 1346980); also: nearly all actives have a fitted effect of over 15% in size
Outline: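 Wild-type cells were seeded at 1,500 per well and settled 5 hr at 37 C, 5% CO2, then exposed to DMSO-dissolved compounds for 17 hr. Caspase-Glo 3/7 reagent was added, and luminescence was read after 30min at room temperature.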

[10] = Caspase-3/7 induction in HepG2 cells by small molecules, qHTS cell viability counter screen (AID 1346981); also: nearly all actives have a fitted effect of over 30% in size; also: potency is read from the fitted curve at half-maximal effect
Outline: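 HepG2, WT, 2,000 cells/well; 5 hr pre-incubation 37 C/5% CO2; compound pin-transferred from DMSO; 16 hr exposure; CellTiter-Fluor, 1 hr; fluorescence read.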

[11] = target: Nuclear receptor subfamily 1 group I member 2 (Homo sapiens) (UniProt O75469); assay: Human pregnane X receptor (PXR) small molecule agonists, qHTS assay (AID 1346982); also: nearly all actives have a fitted effect of over 35% in size; also: potency is read from the fitted curve at half-maximal effect
Sequence of Nuclear receptor subfamily 1 group I member 2 (Homo sapiens) (O75469 whole entry, looked up): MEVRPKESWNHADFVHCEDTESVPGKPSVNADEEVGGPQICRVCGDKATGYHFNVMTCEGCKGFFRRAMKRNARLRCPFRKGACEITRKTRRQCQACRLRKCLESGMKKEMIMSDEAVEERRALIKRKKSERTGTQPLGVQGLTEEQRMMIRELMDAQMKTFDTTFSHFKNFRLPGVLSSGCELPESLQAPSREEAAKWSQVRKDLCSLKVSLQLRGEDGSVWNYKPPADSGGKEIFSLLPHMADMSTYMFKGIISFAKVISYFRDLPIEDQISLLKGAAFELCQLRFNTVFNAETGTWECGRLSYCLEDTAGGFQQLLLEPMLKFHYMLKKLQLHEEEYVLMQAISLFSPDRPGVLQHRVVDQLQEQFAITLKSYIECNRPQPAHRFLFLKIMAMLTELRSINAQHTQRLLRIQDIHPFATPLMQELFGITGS
Outline: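 Luciferase signal from ONE-Glo (30 min, room temperature) measured activation of hPXR-driven CYP3A4 reporter expression in PXR-Luc HepG2 cells treated with compounds for 24 hr at 37 C.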

[12] = target: Cytochrome P450 2D6 (Homo sapiens) (UniProt P10635); assay: Cytochrome P450 Family 2 Subfamily D Member 6 (CYP2D6) small molecule antagonists: luciferase reporter qHTS assay (AID 1671196); also: nearly all actives have a fitted effect of over 50% in size; also: potency is read from the fitted curve at half-maximal effect
Sequence of Cytochrome P450 2D6 (Homo sapiens) (P10635 whole entry, looked up): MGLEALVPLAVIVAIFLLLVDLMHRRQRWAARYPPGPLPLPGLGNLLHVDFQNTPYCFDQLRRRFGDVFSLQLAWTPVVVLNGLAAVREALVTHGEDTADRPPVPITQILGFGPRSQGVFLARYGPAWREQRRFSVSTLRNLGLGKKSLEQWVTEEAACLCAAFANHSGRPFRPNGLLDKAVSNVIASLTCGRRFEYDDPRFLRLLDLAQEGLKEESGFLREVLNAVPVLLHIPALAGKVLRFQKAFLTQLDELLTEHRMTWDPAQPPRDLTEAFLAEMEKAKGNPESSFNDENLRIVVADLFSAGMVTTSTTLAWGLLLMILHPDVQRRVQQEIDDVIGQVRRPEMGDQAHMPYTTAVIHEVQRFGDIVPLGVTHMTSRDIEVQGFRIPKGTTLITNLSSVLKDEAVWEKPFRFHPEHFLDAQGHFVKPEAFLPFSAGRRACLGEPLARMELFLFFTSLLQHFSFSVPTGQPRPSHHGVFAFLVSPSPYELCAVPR
Outline: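 Read-out is luminescence from luciferin formed by CYP2D6 turnover of a proluciferin substrate, recorded as relative luminescence units. Reactions ran 1 h at room temperature after NADPH regeneration solution was added.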

[13] = target: Cytochrome P450 2C19 (Homo sapiens) (UniProt P33261); assay: Cytochrome P450 Family 2 Subfamily C Member 19 (CYP2C19) small molecule antagonists: luciferase reporter qHTS assay (AID 1671197); also: nearly all actives have a fitted effect of over 65% in size; also: potency is read from the fitted curve at half-maximal effect
Sequence of Cytochrome P450 2C19 (Homo sapiens) (P33261 whole entry, looked up): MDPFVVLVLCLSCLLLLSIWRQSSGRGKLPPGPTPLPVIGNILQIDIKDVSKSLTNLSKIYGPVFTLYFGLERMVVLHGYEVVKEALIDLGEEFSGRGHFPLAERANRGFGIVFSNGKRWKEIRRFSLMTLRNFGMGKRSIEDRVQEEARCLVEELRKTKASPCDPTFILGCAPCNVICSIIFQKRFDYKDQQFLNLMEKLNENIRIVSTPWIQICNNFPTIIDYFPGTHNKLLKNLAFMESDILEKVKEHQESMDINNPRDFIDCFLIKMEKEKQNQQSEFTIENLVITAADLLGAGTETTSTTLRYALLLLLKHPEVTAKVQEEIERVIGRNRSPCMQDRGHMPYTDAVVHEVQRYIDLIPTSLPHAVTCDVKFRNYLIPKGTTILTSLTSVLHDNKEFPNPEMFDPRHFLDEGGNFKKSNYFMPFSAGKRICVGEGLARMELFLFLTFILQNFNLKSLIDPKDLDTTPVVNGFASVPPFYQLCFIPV
Outline: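 CYP2C19 P450-Glo, 1536-well qHTS. Cpd + enzyme/proluciferin substrate 10 min RT; + NADPH regen, 37C 1 h; stop with luciferin detection reagent, 20 min RT, luminescence (RLU). Pos ctrl ketoconazole.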

[14] = target: Progesterone receptor (Homo sapiens) (UniProt P06401); assay: qHTS assay to identify small molecule antagonists of the progesterone receptor (PR) signaling pathway (AID 1346795; active = well fitted inhibition curve with a large enough effect in the signal ratio in the repeat runs, not every such curve was filed as active; the % refers to the signal ratio; also: potency is read from the fitted curve at half-maximal effect)
Sequence of Progesterone receptor (Homo sapiens) (P06401 whole entry, looked up): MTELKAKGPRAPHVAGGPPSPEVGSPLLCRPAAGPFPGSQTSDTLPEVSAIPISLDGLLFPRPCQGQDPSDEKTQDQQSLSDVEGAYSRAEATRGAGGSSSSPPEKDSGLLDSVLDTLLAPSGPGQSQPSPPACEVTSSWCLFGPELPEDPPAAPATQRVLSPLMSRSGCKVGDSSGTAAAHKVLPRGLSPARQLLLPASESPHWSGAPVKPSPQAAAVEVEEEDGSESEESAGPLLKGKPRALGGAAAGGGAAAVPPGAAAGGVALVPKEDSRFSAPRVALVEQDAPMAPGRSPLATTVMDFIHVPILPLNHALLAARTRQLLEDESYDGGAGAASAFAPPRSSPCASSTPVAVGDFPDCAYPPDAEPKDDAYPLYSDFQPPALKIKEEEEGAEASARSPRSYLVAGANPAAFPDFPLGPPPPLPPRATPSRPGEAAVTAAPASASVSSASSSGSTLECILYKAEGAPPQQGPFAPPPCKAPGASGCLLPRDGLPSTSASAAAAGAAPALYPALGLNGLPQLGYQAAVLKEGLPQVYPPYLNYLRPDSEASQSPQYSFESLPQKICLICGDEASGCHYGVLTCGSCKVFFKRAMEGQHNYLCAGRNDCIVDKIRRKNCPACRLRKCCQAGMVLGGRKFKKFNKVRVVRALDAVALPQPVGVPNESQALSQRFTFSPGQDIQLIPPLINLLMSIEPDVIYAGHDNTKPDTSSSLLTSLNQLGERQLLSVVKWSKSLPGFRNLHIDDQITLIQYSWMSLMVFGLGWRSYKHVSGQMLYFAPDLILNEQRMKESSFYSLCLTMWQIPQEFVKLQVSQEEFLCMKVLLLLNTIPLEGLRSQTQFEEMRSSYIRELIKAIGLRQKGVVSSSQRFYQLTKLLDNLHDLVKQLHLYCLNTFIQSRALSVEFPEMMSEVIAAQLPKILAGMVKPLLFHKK
Outline: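 HEK293T PR-UAS-bla reporter cells in charcoal-stripped serum (2%) received compound after a 6 hr settling period, followed by R5020 agonist at 1 nM final; 16 hr incubation preceded the FRET substrate step and fluorescence measurement.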

[15] = target: Thyrotropin-releasing hormone receptor (Homo sapiens) (UniProt P34981); assay: qHTS assay to identify small molecule agonists of the thyrotropin-releasing hormone receptor (TRHR) signaling pathway (AID 1346891; calls by dose curve;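 also: HEK293 cells expressing TRHR with calcium dye readout; series mostly up to about 58 µM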)
Outline: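 Agonist-mode calcium mobilisation screen: TRHR-transfected HEK293 cells cultured overnight (18 h), dye-loaded for 2 h at 37 °C, exposed to compounds, and monitored by fluorescence for 3 min.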

[16] = target: Nuclear receptor subfamily 1 group I member 2 (Rattus norvegicus) (UniProt Q9R1A7); assay: Rat pregnane X receptor (rPXR) activation by small molecules, qHTS assay (AID 1346983); settings: rPXR luciferase reporter cells, One-Glo luminescence, 24 h; stronger effect = higher value; also: nearly all actives have a fitted effect of over 20% in size
Sequence of Nuclear receptor subfamily 1 group I member 2 (Rattus norvegicus) (Q9R1A7 whole entry, looked up): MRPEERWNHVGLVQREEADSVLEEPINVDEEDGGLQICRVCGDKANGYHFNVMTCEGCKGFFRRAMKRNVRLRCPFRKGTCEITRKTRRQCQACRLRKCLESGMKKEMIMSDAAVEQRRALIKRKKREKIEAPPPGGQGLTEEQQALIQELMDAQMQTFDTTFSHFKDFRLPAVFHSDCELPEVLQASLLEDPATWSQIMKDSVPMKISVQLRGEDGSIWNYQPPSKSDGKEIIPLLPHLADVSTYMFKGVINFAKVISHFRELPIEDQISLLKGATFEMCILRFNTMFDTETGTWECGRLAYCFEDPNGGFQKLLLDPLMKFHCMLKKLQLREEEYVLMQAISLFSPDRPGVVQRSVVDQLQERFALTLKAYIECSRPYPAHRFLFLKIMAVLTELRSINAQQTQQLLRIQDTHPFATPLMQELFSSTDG
Outline: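 Cell-based rPXR luciferase reporter assay, 2,000 cells per well, rested 5hr at 37 C before compound addition in DMSO, then 24 hr at 37 C. One-Glo reagent was added and luminescence read after 30 min at room temperature.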

[17] = target: Nuclear receptor subfamily 1 group I member 2 (Homo sapiens) (UniProt O75469); assay: CYP3A4 induction through human pregnane X receptor (PXR) by small molecules, qHTS assay (AID 1346984); also: nearly all actives have a fitted effect of over 40% in size; also: potency is read from the fitted curve at half-maximal effect
Outline: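 Luminescence readout: luciferase signal after One-Glo (30 min, room temperature), following 3 h at 37C with 3uM final Luciferin-IPA P450 substrate. Cells were DPX-2 (HepG2, PXR/CYP3A4-luc co-transfected) dosed for 24 h.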

[18] = target: Nuclear receptor subfamily 1 group I member 2 (Homo sapiens) (UniProt O75469); assay: Human pregnane X receptor (PXR) activation by small molecules, qHTS assay (AID 1346985); also: nearly all actives have a fitted effect of over 40% in size
Outline: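 DPX-2 cells (HepG2 co-transfected with a PXR response element and a CYP3A4-promoter luciferase construct) were seeded at 2,000 per well, rested 5 hr at 37C, then exposed to DMSO-dissolved compounds for 24 hr. Activation was read as luciferase luminescence.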

[19] = target: Progesterone receptor (Homo sapiens) (UniProt P06401); assay: qHTS assay to identify small molecule agonists of the progesterone receptor (PR) signaling pathway (AID 1346784; calls by dose curve; also: nearly all actives have a fitted effect of over 30% in size)
Outline: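 Agonist mode, quantitative HTS format in a HEK 293T line expressing a UAS-controlled beta-lactamase reporter; 16 hr compound exposure at 37C in 2% charcoal-stripped FBS, then LiveBLAzer B/G FRET fluorescence.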

[20] = qHTS assay to identify small molecule agonists of the TGF-beta/Smad signaling pathway (AID 1346859; active = well fitted activation curve with a large enough effect in the signal ratio in the repeat runs, not every such curve was filed as active; the % refers to the signal ratio; also: potency is read from the fitted curve at half-maximal effect; as to activation: series mostly up to about 77 µM)
Outline: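 Smad-responsive beta-lactamase reporter cells (HEK 293T) received compounds from DMSO stocks after overnight attachment, were incubated 5 hr, then treated 2 hr with FRET substrate before dual-emission fluorescence measurement (405 nm excitation).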
% is scaled to controls: 0 for no effect and ±100 for the full control effect.

C=C(CC)C(=O)c1ccc(OCC(=O)O)c(Cl)c1Cl
inactive: Potency [1] | Potency [2] | Potency [3] | Potency [4] | Potency [5] | Potency [7] | Potency [9] | Potency [11] | Potency [13]
68.1 µM (active) and inactive: Potency [8]
active: Potency [6] 43 µM | Potency [10] 30.4 µM
25 µM (active) and inactive: Potency [12]

Nc1ccc(Oc2ccc(Cl)cc2)cc1
active: Potency [14] 18.9 µM | Potency [11] 33.6 µM | Potency [12] 39.1 µM | Potency [13] 2.47 µM
inactive: Potency [3] | Potency [4] | Potency [6] | Potency [7] | Potency [9] | Potency [10]

CC(C(=O)O)c1ccc2c(c1)[nH]c1ccc(Cl)cc12 (stereo not given)
inactive: Potency [14] | Potency [1] | Potency [3] | Potency [4] | Potency [5] | outcome [15] | Potency [6] | Potency [7] | Potency [9] | Potency [10] | Potency [11] | max activation [16] -1.86% | Potency [17] | Potency [18] | Potency [12] | Potency [13]

CN(C)Cc1cc(C(C)(C)C)c(O)c(C(C)(C)C)c1
active: Potency [13] 10 µM
inactive: Potency [19] | Potency [3] | Potency [20] | Potency [6] | Potency [7] | Potency [8] | Potency [9] | Potency [10]

Cc1c(C)c([N+](=O)[O-])c(C(C)(C)C)c([N+](=O)[O-])c1C
inactive: Potency [1] | Potency [2] | Potency [3] | Potency [4] | Potency [20] | Potency [5] | outcome [15] | Potency [6] | Potency [7] | Potency [8] | Potency [9] | Potency [10] | Potency [12]
active: Potency [13] 28.3 µM

CC(C)(c1cc(Br)c(OCC(Br)CBr)c(Br)c1)c1cc(Br)c(OCC(Br)CBr)c(Br)c1 (stereo not given)
inactive: Potency [1] | Potency [2] | Potency [3] | Potency [4] | Potency [20] | Potency [5] | outcome [15] | Potency [6] | Potency [7] | Potency [8] | Potency [9] | Potency [10] | Potency [11] | Potency [12] | Potency [13]

CCc1oc2ccccc2c1C(=O)c1cc(I)c(O)c(I)c1
inactive: Potency [3] | Potency [4] | Potency [20] | Potency [7] | Potency [9] | Potency [10] | Potency [11] | max activation [16] -8.05%
active: Potency [14] 21.1 µM | Potency [17] 25.1 µM

O=S(=O)(O)c1ccc(Nc2nc(Nc3ccc(/C=C/c4ccc(Nc5nc(Nc6ccc(S(=O)(=O)O)cc6)nc(N(CCO)CCO)n5)cc4S(=O)(=O)O)c(S(=O)(=O)O)c3)nc(N(CCO)CCO)n2)cc1
inactive: Potency [1] | Potency [2] | Potency [3] | Potency [4] | Potency [5] | outcome [15] | Potency [6] | Potency [7] | Potency [8] | Potency [9] | Potency [10] | Potency [11] | Potency [12]
active: Potency [20] 33.1 µM

O=C(c1ccc(O)c(O)c1)c1ccc(O)cc1O
inactive: Potency [3] | Potency [4] | Potency [9]
active: Potency [14] 15.3 µM | Potency [6] 50.1 µM | Potency [8] 54.4 µM | Potency [11] 54.4 µM | Potency [12] 3.55 µM | Potency [13] 17.8 µM

Cc1ccc(O)c(O)c1
active: Potency [14] 42 µM | Potency [8] 52.9 µM | Potency [11] 59.4 µM
inactive: Potency [3] | Potency [4] | Potency [20] | Potency [5] | outcome [15] | Potency [7] | Potency [9] | Potency [12] | Potency [13]

Cc1cc(C(C#N)c2ccc(Cl)cc2)c(Cl)cc1NC(=O)c1cc(I)cc(I)c1O (stereo not given)
inactive: Potency [3] | Potency [4] | Potency [20] | Potency [5] | Potency [7] | Potency [9] | max activation [16] -15.9% | Potency [17] | Potency [18] | Potency [12]
active: Potency [14] 29.8 µM | Potency [6] 16.8 µM | Potency [13] 8.71 µM
